Inconclusive results are not listed. The source made the active and inactive calls. Calls come from the whole dose curve.
How the values were obtained:
[1] = molecular target: Acetylcholinesterase (Homo sapiens) (UniProt P22303); assay: Acetylcholinesterase (AChE) small molecule antagonists: colormetric cell-based qHTS assay (AID 1347395); note: nearly all actives have a fitted effect of over 30% in size
Outline: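 Neuroblastoma line SH-SY5Y supplied the enzyme; cells were preincubated with compound for 30 min at 37 C and 5% CO2. Acetylthiocholine with DTNB was then added for 90 min at 37 C, and thiocholine was measured by colour.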

[2] = molecular target: Acetylcholinesterase (Homo sapiens) (UniProt P22303); assay: Acetylcholinesterase (AChE) small molecule antagonists: enzyme-based qHTS assay (AID 1347397); settings: Potency: AChE enzyme activity inhibition; outcome: AChE enzyme activity inhibition; note: nearly all actives have a fitted effect of over 55% in size
Outline: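 Human recombinant acetylcholinesterase; substrate acetylthiocholine; thiocholine quantified with DTNB (colorimetric). Compound preincubation 30 min RT; reaction 10 min RT.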

[3] = molecular target: Acetylcholinesterase (Homo sapiens) (UniProt P22303); assay: Acetylcholinesterase (AChE) small molecule antagonists: fluorescence cell-based qHTS assay (AID 1347398); settings: Potency: AChE activity; outcome: AChE activity; note: nearly all actives have a fitted effect of over 50% in size
Outline: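 Thiocholine generated from acetylthiocholine by SH-SY5Y cell AChE is detected with Thiolite Green (Ex/Em 490/520 nm) after 40 min at room temperature, following 30 min compound pretreatment at 37 C.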

[4] = molecular target: Acetylcholinesterase (Homo sapiens) (UniProt P22303); assay: Acetylcholinesterase (AChE) small molecule antagonists: enzyme-based qHTS assay with human liver microsomes (AID 1347399); settings: Potency: qHTS inhibition; outcome: qHTS inhibition; note: nearly all actives have a fitted effect of over 60% in size
Outline: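 Recombinant human AChE (50 mU/mL in the enzyme mix) and human liver microsomes (0.25 mg/mL final) were preincubated with compound and NADPH (0.25 mg/mL final) for 30 min at 37 C. Acetylthiocholine/DTNB was then added; thiocholine was read colorimetrically after 10 min at room temperature.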
% is set by controls: 0 for no effect and ±100 for the full control effect.

Sequence of Acetylcholinesterase (Homo sapiens) (P22303 whole entry, looked up): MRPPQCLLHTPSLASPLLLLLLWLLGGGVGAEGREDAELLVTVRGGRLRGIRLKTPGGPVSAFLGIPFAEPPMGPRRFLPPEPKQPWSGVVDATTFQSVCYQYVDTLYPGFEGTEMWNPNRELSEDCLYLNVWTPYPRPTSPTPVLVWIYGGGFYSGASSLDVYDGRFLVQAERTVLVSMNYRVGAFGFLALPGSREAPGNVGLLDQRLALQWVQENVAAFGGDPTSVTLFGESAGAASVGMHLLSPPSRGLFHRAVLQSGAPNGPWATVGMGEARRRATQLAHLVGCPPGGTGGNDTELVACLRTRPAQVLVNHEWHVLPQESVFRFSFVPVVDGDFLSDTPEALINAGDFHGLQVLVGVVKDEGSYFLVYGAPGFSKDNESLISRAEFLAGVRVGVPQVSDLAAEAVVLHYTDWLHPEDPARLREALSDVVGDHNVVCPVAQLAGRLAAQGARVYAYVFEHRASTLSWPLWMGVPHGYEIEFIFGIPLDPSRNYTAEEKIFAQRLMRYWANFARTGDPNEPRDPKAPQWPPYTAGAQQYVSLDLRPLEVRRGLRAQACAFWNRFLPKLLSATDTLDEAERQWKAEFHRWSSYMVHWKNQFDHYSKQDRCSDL

Cc1c(NC(C)C)c(=O)n(-c2ccccc2)n1C
inactive: Potency [1] | Potency [2] | Potency [3] | Potency [4]

COc1ccccc1N1CCN(CC(O)COc2cc(OC)c(OC)c(OC)c2)CC1 (stereo not drawn)
inactive: Potency [1] | Potency [2] | Potency [3] | Potency [4]

CN(C)CCCO[C@@H]1[C@H]2OC(C)(C)O[C@H]2O[C@@H]1C(O)CO (stereo partly drawn)
inactive: Potency [1] | Potency [2] | Potency [3] | Potency [4]

CCCCC(CC)C(=O)OC(C)C (stereo not drawn)
inactive: Potency [1] | Potency [2] | Potency [3] | Potency [4]

CCC(C)c1ccccc1 (stereo not drawn)
inactive: Potency [1] | Potency [2] | Potency [3] | Potency [4]

O=C1CCCCCCCCCCC(=O)OCCO1
inactive: Potency [1] | Potency [2] | Potency [3] | Potency [4]

CC1(CO)CN(c2ccccc2)NC1=O (stereo not drawn)
inactive: Potency [1] | Potency [2] | Potency [3] | Potency [4]

O=c1cccccc1O
inactive: Potency [1] | Potency [2] | Potency [3] | Potency [4]

CC1CCc2c(N3CCC(O)CC3)c(F)cc3c(=O)c(C(=O)O)cn1c23 (stereo not drawn)
inactive: Potency [1] | Potency [2] | Potency [3] | Potency [4]

CC(C)(O)CCCC1=CCC(C=O)CC1 (stereo not drawn)
inactive: Potency [1] | Potency [2] | Potency [3] | Potency [4]

NC(=O)Nc1ccc(Cl)cc1
inactive: Potency [1] | Potency [2] | Potency [3] | Potency [4]

COc1cc(N)ccc1C
inactive: Potency [1] | Potency [2] | Potency [3] | Potency [4]

CCC1(CO)COCOC1
inactive: Potency [1] | Potency [2] | Potency [3] | Potency [4]

COc1nc(C)nc(Cl)c1NC1=NCCN1
inactive: Potency [1] | Potency [2] | Potency [3] | Potency [4]

CCCCC(CC)COC(=O)c1ccccc1O (stereo not drawn)
inactive: Potency [1] | Potency [2] | Potency [3] | Potency [4]

CCN1CCOCC1
inactive: Potency [1] | Potency [2] | Potency [3] | Potency [4]

C#CC(O)CCCCC (stereo not drawn)
inactive: Potency [1] | Potency [2] | Potency [3] | Potency [4]

O=C(O)c1cc(N=Nc2ccc([N+](=O)[O-])cc2)ccc1O
inactive: Potency [1] | Potency [2] | Potency [3] | Potency [4]

Cc1ccc(NC(N)=O)cc1
inactive: Potency [1] | Potency [2] | Potency [3] | Potency [4]

O=Cc1ccc(F)c(Br)c1
inactive: Potency [1] | Potency [2] | Potency [3] | Potency [4]

Cc1ccccc1N=Nc1ccc(N=Nc2c(O)ccc3ccccc23)c(C)c1
inactive: Potency [1] | Potency [2] | Potency [3] | Potency [4]

NC[C@H]1O[C@H](O[C@H]2[C@H](O)[C@@H](O[C@H]3O[C@H](CO)[C@@H](O)[C@H](N)[C@H]3O)[C@H](N)C[C@@H]2N)[C@H](O)[C@@H](O)[C@@H]1O
inactive: activity, negative = inhibition [1] -1.99% [at 10.5 µM] | activity change, negative = inhibition [2] 0.413% [at 10.5 µM] | activity change, negative = inhibition [3] 2.3% [at 10.5 µM] | activity change, negative = inhibition [4] -5.67% [at 10.5 µM]

Nc1ccc(F)c([N+](=O)[O-])c1
inactive: Potency [1] | Potency [2] | Potency [3] | Potency [4]

CCN(CC)c1ccc(C(=C2C=CC(=[N+](CC)CC)C=C2)c2cc(S(=O)(=O)O)ccc2S(=O)(=O)[O-])cc1
inactive: Potency [1] | Potency [2] | Potency [3] | Potency [4]

Cc1cc(=O)c2c(O)c3c(O)cc(=O)c4c3c3c(cc(O)c1c23)C(C)(C)C=4O
inactive: activity, negative = inhibition [1] 0.337% [at 23.6 µM] | activity change, negative = inhibition [2] 2.31% [at 23.6 µM] | activity change, negative = inhibition [3] 7.09% [at 23.8 µM] | activity change, negative = inhibition [4] 0.168% [at 23.6 µM]

[K+]
inactive: Potency [1] | Potency [2] | Potency [3] | Potency [4]

CCN1CCC[C@H]1CNC(=O)c1c(OC)ccc(Br)c1OC
inactive: Potency [1] | Potency [2] | Potency [3] | Potency [4]

C=C(C)[C@@H]1CC[C@@H](C)C[C@@H]1O
inactive: Potency [1] | Potency [2] | Potency [3] | Potency [4]

CCOC(=O)CC(C)C
inactive: Potency [1] | Potency [2] | Potency [3] | Potency [4]

CNC(C)=O
inactive: Potency [1] | Potency [2] | Potency [3] | Potency [4]

CC/C=C/CCCCCCCCCCOC(C)=O
inactive: Potency [1] | Potency [2] | Potency [3] | Potency [4]

N#CC1(c2ccc(F)cc2)CCC(=O)CC1
inactive: Potency [1] | Potency [2] | Potency [3] | Potency [4]

Nc1ccc(C(=O)O)c(O)c1
inactive: Potency [1] | Potency [2] | Potency [3] | Potency [4]

CCOC(=O)c1ncn2c1CN(C)C(=O)c1cc(F)ccc1-2
inactive: Potency [1] | Potency [2] | Potency [3] | Potency [4]

CCCCNC1CC(C)(C)NC(C)(C)C1
inactive: Potency [1] | Potency [2] | Potency [3] | Potency [4]

O=C(Nc1ccc([N+](=O)[O-])cc1)Nc1ccc([N+](=O)[O-])cc1 (tested in a mixture with another compound)
inactive: Potency [1] | Potency [2] | Potency [3] | Potency [4]

Cn1c(=O)c2c(ncn2CC(=O)O)n(C)c1=O
inactive: Potency [1] | Potency [2] | Potency [3] | Potency [4]

Source: PubChem BioAssay (Tox21)
